Laboratory results as given in PubChem BioAssay AID1851 (National Center for Advancing Translational Sciences (NCATS), 2009).
Several values for one entry are separate records, joined by “and”; a condition that tells them apart may be missing. Equal values may be shown once. Out of some 16,000 compounds screened, about 5,100 (32%) were called active. Not shown: some 25% with an inconclusive outcome. The call rests on the fitted dose curve; in most records, active means well fitted curve in the direction sought with a large enough effect; inconclusive means small, poorly fitted or top-dose-only effect, or effect the other way; inactive means no such curve, though single readings can be large or run the other way. The list shows a part of the results.

Molecular target: Cytochrome P450 3A4 (Homo sapiens) (UniProt P08684)
Sequence (P08684 whole entry, looked up): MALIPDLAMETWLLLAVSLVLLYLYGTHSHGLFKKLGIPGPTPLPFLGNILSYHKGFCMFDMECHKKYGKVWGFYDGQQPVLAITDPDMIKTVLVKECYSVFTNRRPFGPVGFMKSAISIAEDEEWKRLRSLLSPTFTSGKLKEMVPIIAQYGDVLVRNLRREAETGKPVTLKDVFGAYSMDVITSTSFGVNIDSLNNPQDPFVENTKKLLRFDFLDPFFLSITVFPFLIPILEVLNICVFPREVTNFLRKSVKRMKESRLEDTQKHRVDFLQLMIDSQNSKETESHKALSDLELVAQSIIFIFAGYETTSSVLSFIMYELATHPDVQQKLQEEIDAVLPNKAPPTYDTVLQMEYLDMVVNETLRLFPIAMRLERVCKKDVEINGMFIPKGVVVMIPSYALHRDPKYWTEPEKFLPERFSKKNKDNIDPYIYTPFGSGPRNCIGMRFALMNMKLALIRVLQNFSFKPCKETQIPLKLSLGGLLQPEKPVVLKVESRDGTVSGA
Test: Cytochrome panel assay with activity outcomes
Settings: recombinant CYP, pro-luciferin dealkylation, luminescence, p450-cyp3a4; series mostly up to 57.1 µM; activity, negative = inhibition: at the top concentration
On the % scale 0 is the no-effect control and ±100 the full control effect.

SMILES | activity, negative = inhibition | AC50
CCc1noc(C)c1C(=O)Nc1nc(-c2cc(C)ccc2C)c(C)s1 |  | 3.55 µM (active)
BrC(c1cccc2ccccc12)c1cccc2ccccc12 | -10.7% [at 11.4 µM] (inactive) | 
CCCCN(C)Cc1c(C)[nH]c2ccc(Cl)cc2c1=O | -22.9% (inactive) | 
O=C(NCCCN1CCN(c2cccc(Cl)c2)CC1)C1CCC(=O)N1Cc1ccccc1Cl (stereo not drawn) | -7.41% [at 2.29 µM] (inactive) | 
CCCC1c2c(ccc3ccccc23)Oc2ccc3ccccc3c21 | -11.1% [at 11.4 µM] (inactive) | 
Cc1ccc(NC(=O)/C(=C\c2cccnc2)NC(=O)c2ccco2)cc1 | 15.8% (inactive) | 
Nc1ncnc2c1ncn2C[C@@H](O)C(=O)O | 1.58% [at 11.4 µM] (inactive) | 
COc1ccc(C(=O)NC(C)c2cc(OC)c(OC)cc2Br)cc1 (stereo not drawn) |  | 0.501 µM (active)
COc1cccc(-c2nccc(-n3ccnc3)n2)c1 |  | 1 µM (active)
Cc1cccc(C(=O)NCN2CCN(c3ccccc3C#N)CC2)c1 | -18.3% (inactive) | 
O=c1oc2cc(Oc3ccc(C(F)(F)F)cc3[N+](=O)[O-])ccc2c2c1CCCC2 | -23.2% (inactive) | 
c1cc(NC2CC2)nc(-c2ccoc2)n1 |  | 5.01 µM (active)
O=C(Nc1c2c(nn1-c1ccc(F)cc1)CS(=O)(=O)C2)C12CC3CC(CC(C3)C1)C2 |  | 8.91 µM (active)
Cc1cccc(CNc2ccnc(-c3cccc(C#N)c3)n2)c1 |  | 1.26 µM (active)
COc1ccc(S(=O)(=O)N(CC(=O)N2CCCC2)Cc2ccccc2)cc1 |  | 4.47 µM (active)
NC(=O)C1(N2CCCCC2)CCN(C(=O)c2cccn3c(=O)c4cc(Cl)ccc4nc23)CC1 |  | 11.2 µM (active)
COC(=O)C1CCN(CC(=O)Nc2sc3c(c2C#N)CCC3)CC1 | -27.9% (inactive) | 
CC(C)CN(CC#N)CC(C)C | -19.3% [at 11.4 µM] (inactive) | 
COc1ccc(CSC2=C(C#N)C(=O)NC3(CCCCC3)S2)cc1 | -12.2% [at 11.4 µM] (inactive) | 
CCOC(=O)c1cc2c(ccn2C)n1CC(=O)N1CCCC(C)C1 (stereo not drawn) |  | 14.1 µM (active)
COc1ncc2nc(CCc3ccccc3)c(=O)n(CCc3ccccc3)c2n1 |  | 3.16 µM (active)
O=C(NC(=S)NNC(=O)c1cccs1)c1ccco1 | -0.791% [at 2.29 µM] (inactive) | 
CC1(C)CC2(CC(C)(C(=O)CSc3nc4ccccc4s3)OC2=O)C(=O)O1 (stereo not drawn) |  | 10 µM (active)
O=C(c1ccc(N2CCCCC2)c([N+](=O)[O-])c1)N(Cc1ccccc1)c1ccccn1 |  | 3.55 µM (active)
O=C(Nc1cccc(F)c1)N1CCCC2(CCNCC2)C1 |  | 15.8 µM (active)
COCC(=O)N1CCC2(CC1)CN(C(=O)Nc1cccc(C#N)c1)C2 | -6.1% (inactive) | 
CCS(=O)(=O)N1CCC(C(=O)NCC2CCCO2)CC1 (stereo not drawn) | 1.97% (inactive) | 

SMILES | activity, negative = inhibition | AC50
Cc1nc2cnc(N(C)C)nc2n(C2CC2)c1=O | 2.85% (inactive) | 
Cc1cccc(CNc2ncnc3ccc(-c4ccc5c(c4)OCO5)cc23)c1 |  | 2 µM (active)
CCCn1cnc2c1c(=O)n(CCCCC(C)=O)c(=O)n2C | -14.5% (inactive) | 
c1ccc(CCNc2ccccn2)nc1 | -14.6% [at 11.4 µM] (inactive) | 
O=S(=O)(c1ccccc1)N1CCC2(CCN(Cc3ccncc3)CC2)CC1 |  | 3.98 µM (active)
N=c1c(C(=O)NC2CCCC2)cc2c(=O)n3ccccc3nc2n1C1CCCC1 | 6.82% (inactive) | 
O=C(c1cccc(F)c1)N1CCC[C@@]2(CCN(c3ccncc3)C2)C1 |  | 0.316 µM (active)
O=c1c(Cc2ccccc2)c(O)nc2n1CCS2 | -2.9% [at 2.29 µM] (inactive) | 
CCCCCC1=C2CNC(CCC)(C(=O)OC)C=C2C(C)C1=O (stereo not drawn) |  | 20 µM (active)
CCN(CC)S(=O)(=O)c1ccc2c(c1)nc(SCC(=O)N1CCOCC1)n2-c1ccccc1OC |  | 3.98 µM (active)
CCNC(=S)NNC(=O)c1cc(CC(C)C)nc2ccccc12 | -3.62% [at 2.29 µM] (inactive) | 
CN(C)CCCN1c2ccc3ccccc3c2Sc2cccc(Cl)c21 | -11.7% [at 11.4 µM] (inactive) | 
N#Cc1cccc(NC(=O)N2CCCC3(CCN(C(=O)c4cc(C(F)(F)F)cc(C(F)(F)F)c4)CC3)C2)c1 |  | 10 µM (active)
COCCn1c(=O)c(-c2ccc(Cl)cc2)nc2cnc(N3CCOCC3)nc21 | 14.4% (inactive) | 
O=C1c2cccnc2C(O)N1C1CCCCC1 (stereo not drawn) | -14.1% (inactive) | 
CC1(C)OC[C@@H]2O[C@H](n3cnc4c(N)nc(Cl)nc43)[C@@H](OS(C)(=O)=O)[C@@H]2O1 | -4.98% [at 11.4 µM] (inactive) | 
COC(=O)[C@@H]1O[C@@H](c2c(OC)c(OC)c(C)c(OC)c2OC)[C@H](C)[C@@H](O)[C@@H]1C | -7.25% [at 11.4 µM] (inactive) | 
CCNc1ncc2nc(-c3ccccc3)c(=O)n(Cc3cccc(OC)c3)c2n1 |  | 10 µM (active)
N#Cc1cccc(-c2cncnc2NCc2cccnc2)c1 |  | 1.26 µM (active)
COC(=O)[C@@H]1CC[C@H](C)[C@@H](c2ccc(C)cc2)N1C(=O)c1ccc(/C=N\O[C@@H](C)c2cn([C@H](CO)Cc3ccccc3)nn2)cc1 |  | 1.26 µM (active) and 3.16 µM (active)
CCOC(=O)c1[nH]c2ccc(Cl)cc2c1-c1ccccc1 | 18.9% (inactive) | 
CO[C@]1(NC(=O)[C@H](C(=O)O)c2ccc(O)cc2)C(=O)N2C(C(=O)O)=C(CSc3nnnn3C)CO[C@H]21 | 5.89% [at 25.6 µM] (inactive) | 
CC1(C)CCCN(C(=O)N2c3ccccc3Sc3ccccc32)C1 | -13% [at 2.29 µM] (inactive) | 
O=C(Cn1ccnc1[N+](=O)[O-])NCCO | -11.3% [at 25.6 µM] (inactive) | 
COC(=O)Cn1cnc(=O)c(C#N)c1/C=C/N(C)C | -1.13% (inactive) | 
COc1ccc(/C(C)=N/NC(=O)c2ccc(N(C)C)cc2)cc1 | -29.1% (inactive) | 
